# Compound activity from PubChem.
# Luciferase inh: Photinus pyralis luciferase inhibition; P08659; AID 1347043; actives 2.5% (n = 76,000); purified P. pyralis luciferase, luminescence, biochemical; Potency, µM (highest dose often 115 µM), actives largely listed as inhibitors; further: nearly all actives have a fitted effect of over 65% in size
# Target sequence (P08659 whole entry, looked up): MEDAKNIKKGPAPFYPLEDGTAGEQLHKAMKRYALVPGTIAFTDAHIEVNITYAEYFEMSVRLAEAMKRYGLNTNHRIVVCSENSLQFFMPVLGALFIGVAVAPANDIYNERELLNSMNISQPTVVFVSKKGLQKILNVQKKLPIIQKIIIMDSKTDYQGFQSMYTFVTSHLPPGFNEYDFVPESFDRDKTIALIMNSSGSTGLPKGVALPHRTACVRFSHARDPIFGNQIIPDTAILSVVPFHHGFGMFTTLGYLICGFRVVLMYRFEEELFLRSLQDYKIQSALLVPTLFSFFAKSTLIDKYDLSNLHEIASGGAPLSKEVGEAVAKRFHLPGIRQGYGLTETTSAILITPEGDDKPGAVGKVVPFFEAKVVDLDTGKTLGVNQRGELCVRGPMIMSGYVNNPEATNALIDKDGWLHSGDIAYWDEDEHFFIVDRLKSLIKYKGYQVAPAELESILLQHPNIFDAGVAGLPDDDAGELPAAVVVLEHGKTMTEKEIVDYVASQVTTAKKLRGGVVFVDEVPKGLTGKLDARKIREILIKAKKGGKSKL
#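 Luminescence read by CCD imaging after purified firefly luciferase (10nM final) was added to substrate buffer holding 10uM D-luciferin and 10uM ATP, pH 7.5, pre-dosed with compound.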
# HEK293 tox: kills HEK 293 cells. HEK 293 viability, ATP luminescence (CellTiter-Glo), 48-72 h. Potency, µM (doses to about 115 µM), without a hit: at the top dose activity change, negative = cytotoxicity, hits mostly inhibitors. actives 6.6% (n = 94,000). AID 1345083; further: nearly all actives have a fitted effect of over 60% in size
#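 Viability of HEK 293 cells, plated at 250 cells/well, was judged by cellular ATP after compound treatment for 48 or 72 hr. Luminescence was imaged 10 min after CellTiter-Glo addition at room temperature.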
# NPR1 antag: human Npr1 receptor antagonism; P16066; HEK293 hNpr1 GloSensor cGMP, ANP-stimulated luminescence; Potency, µM (top dose mostly 46.3 µM), without a hit: top-dose activity change, negative = inhibition, actives largely listed as inhibitors; actives 1.6% (n = 76,000); calls by dose curve; further: nearly all actives have a fitted effect of over 60% in size
#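 HEK293 cells stably expressing human Npr1 and cGMP GloSensor pGS-40F, loaded 2 h with 2% GloSensor reagent, given compound 30 min at room temperature. Luminescence read before and 20 min after 0.1 nM hNppA.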
# GPT2 inhibitor: blocks human glutamate pyruvate transaminase 2; Q8TD30; Recombinant GPT2, coupled pyruvate oxidase/HRP Amplex Red fluorescence; Potency, µM (highest dose often 57.7 µM), for the others: at the highest dose activity change, negative = inhibition, usual class: inhibitors; actives 0.25% (n = 100,000); further: nearly all actives have a fitted effect of over 60% in size
#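 Recombinant GPT2 (10ng/uL) with 250uM a-KG and 2mM L-alanine, 30 min at room temperature, in HEPES pH 7.5 buffer. Pyruvate detected by pyruvate oxidase/HRP/Amplex Red fluorescence after 30 min in the dark; AOA (50uM) as positive control.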
# 3T3 cytotox: kills NIH 3T3 cells. NIH 3T3 viability, CellTiter-Glo ATP luminescence, 48-72 h. Potency, µM (doses to about 96.7 µM), inactives show at the highest dose activity change, negative = cytotoxicity, actives largely listed as inhibitors. actives 4.3% (n = 94,000). AID 1345082; further: nearly all actives have a fitted effect of over 55% in size
#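 Luminescent ATP readout (CellTiter-Glo, 10 min RT) after 48 or 72 hr compound exposure of NIH 3T3 cells seeded at 400 cells/well in 1536-well format; quantitative HTS.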
# * = called active by the depositor; i = inactive; ? = inconclusive; / = not tested or not shown; [ ] = another dose, or the depositor's remark. Compounds with a hit are over-represented: about 10% of the library has one in this group of screens. Unless noted, the call rests on the fitted dose curve; in most records, active means well fitted curve in the direction sought with a large enough effect; inconclusive means small, poorly fitted or top-dose-only effect, or another doubt; inactive means no such curve, though single readings can be large; an effect the other way counts as inactive or inconclusive. On the % scale 0 is the no-effect control and ±100 the full control effect; potency means the concentration at half of the fitted maximal effect.
SMILES,Luciferase inh,HEK293 tox,NPR1 antag,GPT2 inhibitor,3T3 cytotox
COc1cccc(Nc2ccnc(-c3nnc(C)n3C3CCCCC3)c2)c1,i,71µM*,-25%[70.6 µM],-6%[88.5 µM],89µM*
COC(=O)[C@@H]1Cc2c([nH]c3ccccc23)[C@H]2C[C@@H](NCc3cccnc3)C[C@@H](c3ccc(F)c(F)c3)N21,i,25µM*,-2%,0%,?
C=CCNC(=O)N1C[C@@H](C(=O)OCC)[C@@H]2Oc3c(C)cccc3[C@@H]21,/,-10%,/,/,?
COc1ccc(F)cc1-c1cccc(C(=O)NCCNC(=O)Nc2ccc(Cl)cc2)c1,/,?,/,i,32µM*
CN1CCCCCC(O)c2cc(C(=O)N3CCN(Cc4ccccc4)CC3)ccc21 (centres undefined),i,56µM*,-24%,i,?
C1=C(c2cc(-c3ccncc3)cn3cncc23)CCOC1,i,100µM*,4%[70.6 µM],3%[88.5 µM],25µM*
COc1ccccc1C(=O)N1CC(Oc2ccc(-c3noc(-c4ccncc4)n3)cc2)C1,/,?,/,i,35µM*
Cc1ccc(-c2cn3cc(C(=O)NCc4cccc(Cl)c4)nc3s2)cc1,/,?,/,3%,?
COc1ccc(C(=O)N2CCC3(CC2)N=C(c2ccccc2)NO3)cc1OC,i,7%,1%,i,i
COc1ccc(C(=O)N2CC(N3C(=O)c4c(c(C)nn4-c4ccccc4)C3C(C)C)C2)cc1 (centres undefined),/,1%,/,/,-18%
N#Cc1ccccc1-c1cc2c(ccn2Cc2ccncc2)c(N2CCOCC2)n1,i,?,-11%[70.6 µM],i,?
O=C(CNC(=O)c1cccc(-c2ccsc2)c1)NCc1ccc(F)cc1F,/,?,/,-2%,-22%
Cc1nn2c(c1-c1ccccc1N1CCCC1)N(C(=O)c1cc3ccccc3n1C)CCC2,i,50µM*,-19%[70.6 µM],i,35µM*
O=C(NCC1CC1)C1CCc2nnc(-c3cccc(C(F)(F)F)c3)n21 (centres undefined),/,-23%[172 µM],/,i,-10%[138 µM]
COc1ccc(-c2cn3c(n2)CO[C@@H](CNC(=O)CCC(=O)O)C3)cc1,i,i,8%[70.6 µM],1%[88.5 µM],i
CS(=O)(=O)c1ccc(CN2CCOC[C@H]2c2ncc(-c3ccc(C(F)(F)F)cc3)[nH]2)cc1,i,?,4%,-1%,?
CC(C)(C)C(Cn1ccnc1)NC(=O)c1cc(COc2ccc3c(c2)CCCC3)on1 (centres undefined),?,25µM*,-14%,i,20µM*
O=C(c1ccc(-c2cccs2)cc1)N1CCC(N[S+](=O)([O-])c2cccs2)CC1,/,45µM*,/,?,?
CN1c2cc(C(=O)Nc3ccc(F)cc3)ccc2C(=O)N2CCCCCC21 (centres undefined),25µM*,?,-14%,i,?
Cc1ccc2c(n1)N(C)[C@H](CO)CCN(Cc1ccc(F)cc1)C2,i,-18%[172 µM],0%[70.6 µM],-27%[88.5 µM],-13%[174 µM]
COCCCn1c(=O)c(C(=O)N2CCN(C(=O)c3ccc(C(F)(F)F)cc3)CC2)nc2cccnc21,/,i,/,2%,-21%
O=C(Cc1ccc(Cl)cc1)Nc1cccc(-c2nnc3n2CCCC3)c1,i,50µM*,-22%,?,?
COc1ccc(Nc2ccnc(N3CCC(C(=O)NCC(F)(F)F)CC3)n2)cc1,/,79µM*,/,i,?
CCOC(=O)c1ccc(NC(=O)c2ccc3c(c2)N(CC)C2CCCCN2C3=O)cc1 (centres undefined),i,35µM*,-25%,i,?
Cc1cc(CN(C)Cc2cn(-c3cccc(F)c3)nc2-c2ccc(C)o2)n[nH]1,?,45µM*,-4%,i,?
SMILES,Luciferase inh,HEK293 tox,NPR1 antag,GPT2 inhibitor,3T3 cytotox
COc1cc(C(=O)O)ccc1NC(=O)C1NC(CC(C)(C)C)C(C#N)(c2ccc(Cl)cc2F)C1c1cccc(Cl)c1F (centres undefined),/,/,/,i,/
O=C(NC1CCN(c2nccc(Nc3ccccc3Cl)n2)CC1)c1ccc(C(F)(F)F)cc1,/,40µM*,/,i,32µM*
Cc1noc(-c2nc(-c3ccc4c(c3)OCO4)no2)n1,?,-15%,1%,i,-5%
Cc1ccc(CC(=O)N2CCC(c3n[nH]c(=O)n3Cc3ccc(F)cc3)CC2)cc1,i,-6%,0%,i,?
COc1cccc(C(=O)N2CCC(Oc3ccccc3-c3nc(C4CCOCC4)no3)C2)c1 (centres undefined),i,?,-4%,i,?
COc1ccc(F)cc1-c1ccc(CN2CCCCC2C(=O)NC(C)CCc2ccccc2)cc1 (centres undefined),/,25µM*,/,/,?
COCc1nc2nc(-c3ccccc3)c(-c3ccc([S+](C)(=O)[O-])cc3)cc2n1C,i,i,/,-2%[88.5 µM],89µM*
O=C(NC1CCOCC1)C1CCCCN1Cc1ccc(-c2cccs2)cc1 (centres undefined),/,45µM*,/,2%,?
COc1ccc(CN2C[C@H]3CN(Cc4ccc(C(F)(F)F)cc4)CCN3C2=O)cc1,i,?,?,-12%[88.5 µM],?
CN1CC(=O)N(c2cccnc2)Cc2c1ncnc2N1CCC(c2ccccc2)CC1,i,?,-4%,i,?
COc1ccc(C(=O)N2CCC(C(=O)N3CCC(c4nc5ccncc5[nH]4)C3)CC2)cc1 (centres undefined),/,4%,/,i,-6%
Cc1ccc(-c2noc([C@@H]3Cc4nc[nH]c4CN3C(=O)c3ccccc3)n2)cc1,40µM*,0%[172 µM],-1%[70.6 µM],3%[88.5 µM],-19%[174 µM]
COc1ccc(-c2onc(C)c2C(=O)NCCc2cccs2)cc1,i,35µM*,-14%,1%,-31%
COc1cccc(CN2CCCCCCNC(=O)[C@@H]3C[C@@H](C(=O)N4CCc5ccccc5C4)C[C@@H]32)c1,i,?,-11%,-5%,?
CN(C)CCOCC1(C)COc2ccc(C(=O)Nc3ccc4[nH]ccc4c3)cc2N1 (centres undefined),50µM*,?,2%[70.6 µM],-19%[88.5 µM],?
COC(=O)[C@@H]1Cc2c([nH]c3ccccc23)[C@H]2C[C@@H](NC[C@H]3CCCO3)C[C@@H](c3ccccc3F)N21,i,79µM*,5%,-9%,79µM*
Cc1ccccc1CN1Cc2nc(N3CCCC3)ccc2OCC1=O,i,?,-1%[70.6 µM],i,?
CCN1c2cc(C(=O)Nc3cccc(OC)c3)ccc2C(=O)N2CCCCCC21 (centres undefined),i,32µM*,-7%,i,?
